Source: PubChem
FEN1 inh-1 – human FEN1 inhibition; P39748; Recombinant FEN1 flap cleavage, fluorescence, 15 min; Potency, µM (doses to about 114 µM), inactives show at the highest dose activity change, negative = inhibition, actives largely listed as inhibitors; 0.35% of 390,000 active; AID 588795; note: potency is the fitted concentration of half-maximal effect; % is set by controls: 0 for no effect and ±100 for the full control effect; nearly all actives have a fitted effect of over 65% in size
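Compounds are tested as a concentration series against 10 nM FEN1; after a 15 min room-temperature preincubation, 50 nM substrate starts cleavage, with plate reads at 0 and 15 min. Normalized responses are fitted by a Hill equation.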
Tb PGK inh – blocks T. brucei phosphoglycerate kinase | P07378 | PGK/GAPDH coupled, Kinase-Glo luminescence, 60 min | Potency, µM (titrated, usually from 57.5 µM), inactives show at the top dose activity change, negative = inhibition, hits mostly inhibitors | 0.043% of 380,000 active | AID 602233; note: potency is the fitted concentration of half-maximal effect; % is set by controls: 0 for no effect and ±100 for the full control effect; nearly all actives have a fitted effect of over 60% in size
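Luminescent ATP detection (Kinase-Glo Plus) follows a 60-minute room-temperature incubation, with wells lacking PGK as controls. Buffer: 100 mM TEA (pH 7.6), 5 mM MgCl2, 0.01% Tween-20. Coupling enzyme GAPDH (100 nM final) supplies unstable 1,3-BPG in-well.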
WRN inhibitor – blocks human WRN helicase | Q14191 | WRN helicase unwinding, fluorescent forked duplex, kinetic | Potency, µM (series often up to 114 µM), for the others: at the top dose activity change, negative = inhibition, most hits filed as inhibitors | 0.46% of 360,000 active | AID 651768; note: potency is the fitted concentration of half-maximal effect; % is set by controls: 0 for no effect and ±100 for the full control effect; nearly all actives have a fitted effect of over 55% in size
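Screening of the MLSMR collection measured strand separation of a quenched forked DNA duplex (100 nM) by 20 nM WRN with 2 mM ATP, all final. Compounds were preincubated with enzyme 15 min at room temperature.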
TDP1 inh – TDP1 (human) enzyme inhibition; 0.28% of 350,000 active; Potency, µM (titrated, usually from 130 µM), for the others: top-dose activity change, negative = inhibition, hits mostly inhibitors; recombinant TDP1, AlphaScreen DNA substrate cleavage; note: potency is the fitted concentration of half-maximal effect; % is set by controls: 0 for no effect and ±100 for the full control effect; nearly all actives have a fitted effect of over 40% in size
Target sequence (Q9NUW8 whole entry, looked up): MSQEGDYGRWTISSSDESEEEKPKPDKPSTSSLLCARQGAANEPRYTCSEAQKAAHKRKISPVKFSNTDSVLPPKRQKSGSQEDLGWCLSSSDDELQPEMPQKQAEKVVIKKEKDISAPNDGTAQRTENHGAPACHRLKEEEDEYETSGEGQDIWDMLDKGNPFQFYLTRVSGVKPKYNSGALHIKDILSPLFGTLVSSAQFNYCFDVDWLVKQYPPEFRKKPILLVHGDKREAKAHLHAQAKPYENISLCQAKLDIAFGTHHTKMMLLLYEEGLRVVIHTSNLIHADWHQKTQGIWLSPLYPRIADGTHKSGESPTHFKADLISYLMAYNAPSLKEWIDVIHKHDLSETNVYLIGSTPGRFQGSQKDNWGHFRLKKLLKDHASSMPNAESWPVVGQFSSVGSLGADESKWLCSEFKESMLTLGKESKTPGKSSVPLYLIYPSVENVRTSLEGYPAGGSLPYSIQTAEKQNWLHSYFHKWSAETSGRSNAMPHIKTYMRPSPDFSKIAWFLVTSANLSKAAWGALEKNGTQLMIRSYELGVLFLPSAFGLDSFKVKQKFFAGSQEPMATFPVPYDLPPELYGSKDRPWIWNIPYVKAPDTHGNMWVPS
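AlphaScreen read-out: signal falls as enzyme removes the 3' tyrosine-FITC from a 5'-biotinylated DNA oligo (15 nM, 5 min, RT). Enzyme was E. coli-made recombinant Tdp1 at 1 nM, exposed to compound for 15 min beforehand; beads 10 ug/ml, 10 min.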
Tb PFK inh-1 – blocks T. brucei phosphofructokinase | 0.17% of 330,000 active | Potency, µM (top dose mostly 57.5 µM), for the others: at the highest dose activity, negative = inhibition, most hits filed as inhibitors | T. brucei PFK, ADP-Glo luminescence;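 note: potency is the fitted concentration of half-maximal effect; 0% = uninhibited 1x PFK enzyme wells and -100% = no-enzyme wells; nearly all actives have a fitted effect of over 60% in size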
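Activity is normalized to no-enzyme wells (full inhibition) and 1.25 nM enzyme wells (no inhibition). Reaction: 0.5 mM F6P, 0.1 mM ATP, 45 min RT, ADP-Glo luminescence; concentration-response curves fitted and classed by quality.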
PI5P4Ka inh – inhibitors of human PI5P4K alpha; 1.2% of 330,000 active; P48426; PI5P4Kalpha enzyme, ADP-Glo luminescence, 60 min; stronger effect = lower value; max response, %; active = max response of -50% or lower; inconclusive = between -30% and -50%; inactive = -30% or higher; note: value at the top dose of about 77 µM; % is set by controls: 0 for no effect and ±100 for the full control effect
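qHTS, 1536-well: enzyme/substrate mix, compound by pin tool, 5 microM ATP final; RT 60 min; ADP-Glo reagents 1 (45 min) then 2 (30 min); luminescence.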
TbPFK ATP – orthogonal confirmation of T. brucei phosphofructokinase inhibitors; Potency, µM (doses to about 57.5 µM), without a hit: at the top dose inhibition; AID 504636; Tb PFK enzyme, ATP depletion, Kinase-Glo Plus luminescence; 47% of 1,100 active; shares compounds with Tb PFK inh-1; calls by dose curve; note: potency is the fitted concentration of half-maximal effect; nearly all actives have a fitted effect of over 60% in size
Tb PFK inh-2 – T. brucei PFK enzyme inhibition, hit validation; shares compounds with Tb PFK inh-1; purified T. brucei PFK, ADP-Glo luminescence, 45 min; Potency, µM (doses to about 57.5 µM), for the others: at the top dose activity change, negative = inhibition, actives largely listed as inhibitors; 41% of 1,100 active;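 note: potency is the fitted concentration of half-maximal effect; plate controls were full PFK enzyme control for no effect and no enzyme control for full effect; nearly all actives have a fitted effect of over 60% in size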
FEN1 inh-2 – FEN1 inhibition, cherry-pick retest; shares compounds with FEN1 inh-1; FEN1 flap cleavage, TAMRA/BHQ2 fluorogenic DNA substrate; Potency, µM, usual class: inhibitors; 79% of 880 active; note: potency is the fitted concentration of half-maximal effect; nearly all actives have a fitted effect of over 60% in size
Active calls of the source: *; [ ] = another dose, or the depositor's remark. Only some compounds are listed: those with a hit (about 1.5% of all), similar ones and a draw of the others. Unless noted, calls come from the whole dose curve; as a rule, active = well fitted curve in the direction sought with a large enough effect; inconclusive = small, poorly fitted or top-dose-only effect, or another doubt; inactive = no such curve, though single readings can be large; an effect the other way counts as inactive or inconclusive.

O=c1cc2c(=O)oc3cc(O)c(O)oc3c2c(O)c1O was read as FEN1 inh-1 7.1µM*, Tb PGK inh inconclusive, WRN inhibitor inconclusive, TDP1 inh inconclusive, Tb PFK inh-1 7.6µM*, PI5P4Ka inh -75*, TbPFK ATP 1.2µM*, Tb PFK inh-2 1.3µM* and FEN1 inh-2 8.5*.
Screening CCOc1ccc(NC(=O)c2c(O)[nH]c(=O)[nH]c2=O)cc1 returned FEN1 inh-1 14%, Tb PGK inh 0%, WRN inhibitor 0% and PI5P4Ka inh 7.
For O=C(NNC(=O)c1ccncc1)Nc1ccc([N+](=O)[O-])cc1 the results were FEN1 inh-1 -12%, Tb PGK inh 6%, WRN inhibitor -11%, TDP1 inh 2%, Tb PFK inh-1 inconclusive, PI5P4Ka inh 2, TbPFK ATP inconclusive and Tb PFK inh-2 inconclusive.
For CCN1C[C@]2(COC(=O)c3ccccc3N3C(=O)CC(C)C3=O)CC[C@H](OC)[C@@]34C5C[C@@H]6[C@@H](OC)C[C@@](O)(C5[C@H]6OC)[C@](O)([C@@H](OC)C23)[C@@H]14 (some centres undefined) the results were TDP1 inh 4%.
`O=C1CC2OCC=C3CN4CC[C@]56c7ccccc7N1[C@H]5[C@H]2C3C[C@H]46` (some centres undefined) gave TDP1 inh 4%.
O=NN(CCO)CCO was read as TDP1 inh 17%.
For O=C(NN=Cc1ccc(N(CCCl)CCCl)cc1)c1cccnc1 the results were FEN1 inh-1 11%, Tb PGK inh 1%, WRN inhibitor 3% and PI5P4Ka inh 3.
`C=CCCl` gave TDP1 inh 9%.
O=C1NC(=S)S/C1=C/c1ccc(N2CCOCC2)o1 was read as FEN1 inh-1 45µM*, Tb PGK inh -22%, WRN inhibitor 25µM*, TDP1 inh 0%, Tb PFK inh-1 27µM*, PI5P4Ka inh -53*, TbPFK ATP 12%, Tb PFK inh-2 -14% and FEN1 inh-2 38*.
CCN1/C(=C/C=C/c2oc3ccc(-c4ccccc4)cc3[n+]2CC)Oc2ccc(-c3ccccc3)cc21 was read as FEN1 inh-1 32µM*, Tb PGK inh -12%, WRN inhibitor 4.7µM*, TDP1 inh 0%, Tb PFK inh-1 inconclusive, PI5P4Ka inh -57*, TbPFK ATP -27%, Tb PFK inh-2 inconclusive and FEN1 inh-2 27*.
Screening O=c1c(O)cccc2cc(O)c(O)c(O)c12 returned FEN1 inh-1 inconclusive, Tb PGK inh 0.79µM*, WRN inhibitor 4µM*, Tb PFK inh-1 6.7µM*, PI5P4Ka inh -83*, TbPFK ATP 0.43µM*, Tb PFK inh-2 0.48µM* and FEN1 inh-2 24*.
O=C(CSc1nc(-c2ccc(F)cc2)nc2c1Cc1ccccc1O2)Nc1cccc(C(=O)O)c1 was read as FEN1 inh-1 inconclusive, Tb PGK inh inconclusive, WRN inhibitor inconclusive, TDP1 inh 4µM*, Tb PFK inh-1 inconclusive, PI5P4Ka inh inconclusive, TbPFK ATP inconclusive, Tb PFK inh-2 inconclusive and FEN1 inh-2 27*.
`O=c1c(O)c(-c2cc(O)c(O)c(O)c2)oc2cc(O)cc(O)c12` gave FEN1 inh-1 1.4µM*, Tb PGK inh inconclusive, WRN inhibitor 1.1µM*, Tb PFK inh-1 8.5µM*, PI5P4Ka inh -90*, TbPFK ATP 1.9µM*, Tb PFK inh-2 3.8µM* and FEN1 inh-2 2.7*.
COc1cc2cc3c(N)c(C(=O)Nc4sc(C)c(C)c4C#N)sc3nc2cc1OC was read as FEN1 inh-1 50µM*, WRN inhibitor inconclusive, TDP1 inh -14%, Tb PFK inh-1 inconclusive, TbPFK ATP 0%, Tb PFK inh-2 16% and FEN1 inh-2 43*.
Nc1ccc(O)c2c1C(=O)c1ccccc1C2=O was read as FEN1 inh-1 35µM*, Tb PGK inh inconclusive, WRN inhibitor 32µM*, Tb PFK inh-1 inconclusive, PI5P4Ka inh -97*, TbPFK ATP 11%, Tb PFK inh-2 -24% and FEN1 inh-2 43*.
For CCCCCCCCCCCCCCC[C@@H](O)[C@@H](N)COP(=O)(O)O the results were TDP1 inh 6%.
Screening CC[C@@H](CO)NC(=O)[C@H]1C=C2c3cccc4[nH]cc(c34)C[C@H]2N(C)C1 returned TDP1 inh 5%.
For CN(C(=O)Cc1ccc(Cl)c(Cl)c1)[C@H](CN1CCCC1)c1cccc(N=C=S)c1 the results were TDP1 inh 14%.
`Cc1ccccc1-n1c(C)cc(/C=C2/C(=O)NC(=O)N(Cc3ccco3)C2=O)c1C` gave FEN1 inh-1 -15%, WRN inhibitor -14%, TDP1 inh 0%, Tb PFK inh-1 5%, PI5P4Ka inh -30 and FEN1 inh-2 inconclusive.
`COC(=O)c1ccccc1N=Cc1c(O)[nH]c(=O)[nH]c1=O` gave FEN1 inh-1 16%, WRN inhibitor 7%, Tb PFK inh-1 2% and PI5P4Ka inh 3.
Screening CCCNC(=O)c1cnn2c(C)c(Cc3c(C)cc(C)cc3C)c(C)nc12 returned FEN1 inh-1 inconclusive, Tb PGK inh -1% and TDP1 inh 10%.
Screening O=C(O)C(Cc1ccccc1)N1C(=O)/C(=C/C=C/c2ccco2)SC1=S (centres undefined) returned FEN1 inh-1 11µM*, Tb PGK inh 13µM*, WRN inhibitor 10µM*, Tb PFK inh-1 inconclusive, PI5P4Ka inh -99*, TbPFK ATP 21µM*, Tb PFK inh-2 inconclusive and FEN1 inh-2 27*.
